Assay results reported in PubChem BioAssay (Tox21).
Activity calls are given as the source filed them. Calls come from the whole dose curve; as a rule, active = well fitted curve in the direction sought with a large enough effect in the repeat runs; inconclusive = weak or mixed curves; inactive = flat fitted curve, though single readings scatter.

Assay: qHTS assay to test for compound auto fluorescence at 535 nm (green) in HepG2 cell free culture (AID 720686)
Conditions: Cell-free medium, green autofluorescence 485/535 nm; series mostly up to 91.3 µM
Source text: U.S. Tox21 Program National Center for Advancing Translational Sciences [NCATS] NIH Chemical Genomics Center [NCGC] U.S. Environmental Protection Agency [EPA] National Institutes of Environmental Health Sciences [NIEHS] National Toxicology Program [NTP] U.S. Food and Drug Administration [FDA] Tox21 Assay Overview: Compound auto fluorescence often interferes with screening of the compound library against various biological targets and signaling pathways. Some of these compounds may have fluorophoric properties. Such properties may interfere with the assay outputs resulting in false positives and/or negatives. To decrease such complications and ensure the compound activities are relevant in terms of biological response, the Tox21 10K compound library was screened for auto fluorescence. From the fluorophores used as reporter signals in our screening assays, the auto fluorescence equivalencies of compounds against three fluorophores have been evaluated: Triamterene, Fluorescein and Rose Bengal sodium for blue, green and red fluorescence, respectively. The fluorescence intensities were measured using Excitation/Emission wavelengths at 405/460nm, 485/535nm and 540/590nm for blue, green and red labels, respectively. This assay includes the green fluorescence data.
Tox21 Assay Protocol Summary: 5 uL of culture medium (MEM containing 10% FBS) per well was dispensed into black wall/clear bottom 1536-well plates using a Multidrop Combi Dispenser (ThermoFisher Scientific, Waltham, MA). After 23 nL compound or DMSO vehicle was transferred into assay plate by a pintool work station (Kalypsys, San Diego, CA), fluorescence intensities in the assay plates were measured by an Envision (PerkinElmer, Shelton, CT) plate reader using three labels for measuring blue, green and red fluorescence at […] 460, 535 and 590nm respectively.
% is set by controls: 0 for no effect and ±100 for the full control effect.

SMILES | outcome | fluorescence, % of fluorescein control
O=C1CCCCO1 | inactive | –
NCc1ccc(S(N)(=O)=O)cc1 | – | 0.0245% [at 18.6 µM] (inactive)
Cc1ccc(C(C)NC(=O)[C@@H](NC(=O)OC(C)C)C(C)C)cc1 (stereo not given in full) | inactive | –
C=CC/C=C/C | inactive | –
Cc1cc(-c2ccccc2)nnc1NCCN1CCOCC1 | inactive | –
COC(C)(OC)OC | inactive | –
CC(=O)OC1CCCCC1C(C)(C)C (stereo not given) | inactive | –
C=CCCCCCCCCC(=O)OCCCC | inactive | –
CC(N)CCCC(C)(C)O (stereo not given) | inactive | –
CC(=O)C1C(=O)C=C(C)OC1=O (stereo not given) | inactive | –
CCCCOCCOC(=O)COc1ccc(Cl)cc1Cl | inactive | –
O=[N+]([O-])c1c(Cl)cc(Cl)cc1Cl | inactive | –
Cc1c(NC(=O)c2cccnc2)c(=O)n(-c2ccccc2)n1C | – | -0.0688% [at 18.6 µM] (inactive)
COC(=O)CCCCC(=O)O | inactive | –
CO/N=C(/C(=O)N[C@@H]1C(=O)N2C(C(=O)[O-])=C(C[n+]3ccn4ncccc43)CS[C@H]12)c1nsc(N)n1 | inactive | –
CC1CC(=O)CC(C)(C)C1 (stereo not given) | inactive | –
CC(=O)c1cc(C)oc1C | inactive | –
COC(=O)c1cccc(Cl)c1 | inactive | –
CCOCCOCC | inactive | –
O=C(O)CNC(=O)CNC(=O)CNC(=O)CSC(=O)c1ccccc1 | inactive | –

SMILES | outcome | fluorescence, % of fluorescein control
C=C(C)[C@@H]1CC=C(C)C(=O)C1 | inactive | –
O=C(O)[C@H](O)c1ccccc1 | inactive | –
O=C(Cn1ccnc1[N+](=O)[O-])NCc1ccccc1 | inactive | –
CC(C)Cn1cnc2c1c(=O)n(C)c(=O)n2C | inactive | –
OCC(O)CN1CCN(c2ccccc2)CC1 (stereo not given) | inactive | –
Nc1nnnn1-c1ccccc1 | inactive | –
O=C1c2ccccc2C(=O)c2cc(Cl)ccc21 | – | -0.0292% [at 3.72 µM] (inactive)
CCC(C)C(C)=O (stereo not given) | inactive | –
CCCCOC(=O)C(C)O (stereo not given) | inactive | –
CCC(C)OC(C)CC (stereo not given) | inactive | –
O=Cc1ccccc1Cl | inactive | –
CCC(=O)c1c(O)cc(O)cc1O | inactive | –
N[C@@H](CSCCCO)C(=O)O | inactive | –
Cc1ccc(N)cc1S(=O)(=O)O | inactive | –
CC1(C)CC(OC(=O)CCCCCCCCC(=O)OC2CC(C)(C)NC(C)(C)C2)CC(C)(C)N1 | – | -0.17% [at 18.6 µM] (inactive)
CCC/C=C(\C=O)CC | inactive | –
CC(CO)(CO)CO | inactive | –
NCCOCCN | inactive | –
c1ccc2cnccc2c1 | inactive | –
CC(=O)CC(=O)Nc1ccc(C)cc1C | inactive | –
